39 compounds from the supplement of paper PMC4894684 can be followed below.

Counter-ions that a name gives are not always drawn. ± gives the standard deviation of the averaged measurements. Bounds are passed on as bounds.

The test system of the experiment is Toxoplasma gondii RH (in HFF). Nature of the experiment: parasite growth relative to the screen mean (all compounds = 100%); higher = less inhibition of parasite growth. Particulars: 5 µM; 72 h; oxygen 21 %. A digest of the protocol: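 Growth values are relative to the mean of the whole screen and averaged over duplicate screens, with all compounds together set to 100%. Parasites (RH β-Gal–GFP Toxoplasma, MOI 1:5) were added within 2 h of pinning compounds at 5 µM final onto confluent human foreskin fibroblasts and grown 72 h at 21% O2. Parasite number came from CPRG β-Gal readings against in-plate standard curves.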
`C=CCNC(=O)c1cc([N+](=O)[O-])cc2c(=O)[nH]c(Nc3ccc(Cl)c(Cl)c3)nc12`: the parasite growth was determined as 89.6 ± 4.6%.

As for `CCCCCCCCCCCCCCCC(=O)O[C@H](CC(=O)O)C[N+](C)(C)C` (racemic) [(±)-Palmitoylcarnitine chloride], the parasite growth is 108 ± 22%.

Regarding `O=C(Cc1ccccc1)Nc1nc2ccc(Cl)cc2c2nc(-c3ccco3)nn12`, the parasite growth was 121 ± 57%.

The compound `C[C@@H]1CN(CCCn2c3ccccc3c3ccccc32)C[C@H](C)N1` [Rimcazole dihydrochloride] registered a parasite growth of 31.8 ± 4.5%.

The compound `NCCCCCc1c[nH]cn1` [Impentamine dihydrobromide] registered a parasite growth of 132 ± 7.9%.

Compound `COC(=O)C1=C(C)NC(C)=C(C(=O)OCCSc2ccccc2)C1C` (centres undefined) returned a parasite growth of 146 ± 12%.

`c1ccc(C(O[C@@H]2CCCN(CCc3ccc4c(c3)OCO4)C2)c2ccccc2)cc1` [Zamifenacin fumarate] returned a parasite growth of 128 ± 20%.

With `C=CCn1c(=O)n([C@@H]2O[C@H](CO)[C@@H](O)[C@H]2O)c2nc(N)[nH]c(=O)c21`, the parasite growth worked out at 116 ± 8.2%.

`CC1=NN(c2ccccc2)C(=O)C1` registered a parasite growth of 133 ± 8.7%.

For `CCCc1c(OCC(O)COc2ccc3c(=O)cc(C(=O)O)oc3c2CCC)ccc(C(C)=O)c1O` (centres undefined), the parasite growth is 96.9 ± 7.1%.

For `NC(=O)Nc1sc(-c2ccc(F)cc2)cc1C(N)=O`, the parasite growth is 77.1 ± 11%.

For the compound `O=C1CC2(CCCC2)CC(=O)N1CCCCNCC1COc2ccccc2O1` (centres undefined), the parasite growth was 156 ± 5.8%.

Take `O=c1cc(-c2cccc3c2Sc2ccccc2S3)oc(N2CCOCC2)c1`: the parasite growth was found to be 112 ± 15%.

On to `O=C1OC(OC(=O)c2cccnc2Nc2cccc(C(F)(F)F)c2)c2ccccc21` (centres undefined) [Talniflumate], for which the parasite growth turned out to be 113 ± 28%.

Consider `CN/C(=N\c1ccc(C2=NNC(=O)CC2C)cc1)NC#N` (centres undefined) [Siguazodan], for which the parasite growth is 130 ± 23%.

Regarding `CCCCCS(=O)(=O)CCCCCCCCCCn1c(-c2ccc(O)cc2)c(C)c2cc(O)ccc21`, the parasite growth was 132 ± 30%.

The compound `CS(=O)(=O)Nc1ccc([N+](=O)[O-])cc1Oc1ccccc1` [Nimesulide] returned a parasite growth of 98.5 ± 4.5%.

`Cc1nc2c(O)cccc2c(=O)[nH]1` came in with a parasite growth of 122 ± 24%.

Compound `O=c1c(-c2ccc(O)cc2)coc2cc(O)ccc12` [Daidzein] returned a parasite growth of 77.8 ± 43%.

The compound `OC[C@H]1O[C@@H](n2cnc3c(NC4CCCC4)ncnc32)[C@H](O)[C@@H]1O` [N6-Cyclopentyladenosine] registered a parasite growth of 77.4 ± 7.7%.

For the compound `N#C/C(=C\c1ccc(O)c(O)c1)C(=O)NCCCCc1ccccc1`, the parasite growth worked out at 155 ± 18%.

With `O/N=C/c1ccc(-c2ccc(O)c(F)c2)c(Cl)c1O`, the parasite growth was less than 0%.

On to `CCOc1cc(C(=O)Nc2ccc(Cl)c(-c3nc4ccccc4[nH]3)c2)cc(OCC)c1OCC`, for which the parasite growth came to 23.3 ± 3.9%.

In the case of `CCN(Cc1ccncc1)C(=O)C(CO)c1ccccc1` (centres undefined) [Tropicamide], the parasite growth is 111 ± 11%.

`COc1ccc2[nH]cc(CCNC(C)=O)c2c1` [Melatonin]: the parasite growth is 84.8 ± 3.7%.

Take `O=C1N(c2ccccc2)c2ccccc2C1(Cc1ccncc1)Cc1ccncc1` [Linopirdine dihydrochloride]: the parasite growth was found to be 56.5 ± 15%.

`COc1cc2c(cc1O)CC[C@@H]1[C@@H]2CC[C@]2(C)[C@@H](O)CC[C@@H]12` [2-Methoxyestradiol] yielded a parasite growth of 174 ± 46%.

Consider `OCCNCCCOc1cccc(Cl)c1Cl` [2,3-DCPE hydrochloride], for which the parasite growth was 103 ± 8.3%.

The compound `O=C(O)C1=CCCN(CCON=C(c2ccccc2)c2ccccc2)C1` returned a parasite growth of 159 ± 9.8%.

Regarding `CCOC(=O)C1=C(C)NC(=S)NC1c1cccc(O)c1` (centres undefined) [Monastrol], the parasite growth stood at 126 ± 29%.

In the case of `Cc1ccc(S(=O)(=O)/C=C/C#N)cc1`, the parasite growth is 135 ± 27%.

With `COc1cccc(NC(=O)/C=C/c2ccc(Cl)cc2)c1`, the parasite growth turned out to be 136.1 ± 0.67%.

`CN1c2cc3c(cc2N=C(c2ccc(C(=O)O)cc2)c2ccccc21)C(C)(C)CCC3(C)C`: the parasite growth stood at 61.4 ± 34%.

With `COc1ccc(CN(CCN(C)C)c2ccccn2)cc1` [Mepyramine maleate], the parasite growth was 115 ± 5.5%.

As to `CC(C(O)c1ccc(O)cc1)N1CCC(Cc2ccccc2)CC1` (centres undefined) [Ifenprodil hemitartrate], the parasite growth came to 116 ± 4.3%.

`CCCCCCCCCCCCCCCC(=O)C(F)(F)F` returned a parasite growth of 108 ± 7.6%.

`CCOC(=O)C1=C(N)Oc2ccc(Br)cc2C1C(C#N)C(=O)OCC` (centres undefined) had a parasite growth of 135 ± 2.5%.

Take `COc1cc2ncnc(Nc3ccc(Oc4ccccc4)cc3)c2cc1OC`: the parasite growth was determined as 110 ± 20%.

The compound `c1nc(CC2CCNCC2)c[nH]1` [Immepip dihydrobromide] returned a parasite growth of 100.2 ± 0.4%.
